# The supplement of paper PMC8728848
# Many of the other results were omitted from the sample, so the strongest signals are more common in it than they were.
# Key:
# Assay in all cases: glycan array binding signal (z-score within array); higher = stronger binding
# Conditions in all cases: glycan notation: IUPAC condensed, linker removed
# [1] = molecular target: Fuc(a1-2)Gal(b1-3)GalNAc(b1-3)Gal
# Summary of the method: (§1)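 Glycan array data were curated from 3228 arrays in the Consortium for Functional Glycomics database and kept only where the protein sequence was available. Glycan names were converted to IUPAC-condensed notation, and columns mapping to the same glycan were averaged. The binding signal is a within-array Z-score, averaged across arrays of the same protein sequence at different concentrations or buffers and across linkers. Negative Z-scores can be read as non-binding.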
# [2] = molecular target: Fuc(a1-2)Gal(b1-3)GlcNAc(b1-3)Gal(b1-4)Glc
# Summary of the method: as §1
# [3] = molecular target: Fuc(a1-2)Gal(b1-4)[Fuc(a1-3)]GlcNAc(b1-3)[Neu5Ac(a2-6)Gal(b1-4)GlcNAc(b1-6)]Gal(b1-4)Glc
# Summary of the method: as §1
# [4] = molecular target: Fuc(a1-2)[Gal(a1-3)]Gal(b1-4)GlcNAc(b1-2)Man
# Summary of the method: as §1
# [5] = molecular target: Fuc(a1-2)[GalNAc(a1-3)]Gal(b1-3)GalNAc(b1-3)Gal(a1-4)Gal(b1-4)Glc
# Summary of the method: as §1
# [6] = molecular target: Fuc(a1-2)[GalNAc(a1-3)]Gal(b1-3)GlcNAc(b1-2)Man(a1-3)[Fuc(a1-2)[GalNAc(a1-3)]Gal(b1-3)GlcNAc(b1-2)Man(a1-6)]Man(b1-4)GlcNAc(b1-4)GlcNAc
# Summary of the method: as §1
# [7] = molecular target: Fuc(a1-3)[Gal(b1-4)]GlcNAc(b1-2)Man(a1-3)[Fuc(a1-3)[Gal(b1-4)]GlcNAc(b1-2)Man(a1-6)]Man(b1-4)GlcNAc(b1-4)GlcNAc
# Summary of the method: as §1
# [8] = molecular target: Gal(a1-3)Gal(b1-3)GlcNAc(b1-3)GalNAc
# Summary of the method: as §1
# [9] = molecular target: Gal(a1-3)Gal(b1-3)[Fuc(a1-4)]GlcNAc(b1-2)Man(a1-3)[Gal(a1-3)Gal(b1-3)[Fuc(a1-4)]GlcNAc(b1-2)Man(a1-6)]Man(b1-4)GlcNAc(b1-4)GlcNAc
# Summary of the method: as §1
# [10] = molecular target: Gal(a1-3)GalNAc
# Summary of the method: as §1
# [11] = molecular target: Gal(a1-4)Gal(b1-4)GlcNAc
# Summary of the method: as §1
# [12] = molecular target: Gal(a1-4)Gal(b1-4)GlcNAc(b1-2)Man(a1-3)[Gal(a1-4)Gal(b1-4)GlcNAc(b1-2)Man(a1-6)]Man(b1-4)GlcNAc(b1-4)GlcNAc
# Summary of the method: as §1
# [13] = molecular target: Gal(a1-4)Gal(b1-4)GlcNAc(b1-3)Gal(b1-4)Glc
# Summary of the method: as §1
# [14] = molecular target: Gal(b1-2)Gal
# Summary of the method: as §1
# [15] = molecular target: Gal(b1-3)GlcNAc(b1-3)Gal(b1-4)Glc
# Summary of the method: as §1
# [16] = molecular target: Gal(b1-3)[Fuc(a1-4)]GlcNAc(b1-2)Man(a1-3)[Gal(b1-3)[Fuc(a1-4)]GlcNAc(b1-2)Man(a1-6)]Man(b1-4)GlcNAc(b1-4)[Fuc(a1-6)]GlcNAc
# Summary of the method: as §1
# [17] = molecular target: Gal(b1-4)Glc
# Summary of the method: as §1
# [18] = molecular target: Gal(b1-4)GlcNAc(b1-2)[Gal(b1-4)GlcNAc(b1-4)]Man(a1-3)[Gal(b1-4)GlcNAc(b1-2)Man(a1-6)]Man(b1-4)GlcNAc(b1-4)GlcNAc
# Summary of the method: as §1
# [19] = molecular target: Gal(b1-4)GlcNAc(b1-3)Gal(b1-4)Glc
# Summary of the method: as §1
# [20] = molecular target: Gal(b1-4)GlcNAc(b1-3)Gal(b1-4)GlcNAc(b1-3)Gal(b1-4)GlcNAc(b1-2)Man(a1-3)[Gal(b1-4)GlcNAc(b1-3)Gal(b1-4)GlcNAc(b1-3)Gal(b1-4)GlcNAc(b1-2)Man(a1-6)]Man(b1-4)GlcNAc(b1-4)[Fuc(a1-6)]GlcNAc
# Summary of the method: as §1
# [21] = molecular target: Gal(b1-4)GlcNAc(b1-3)GalNAc
# Summary of the method: as §1
# [22] = molecular target: Gal(b1-4)GlcNAc(b1-6)Gal(b1-4)GlcNAc
# Summary of the method: as §1
# [23] = molecular target: Gal(b1-6)Gal
# Summary of the method: as §1
# [24] = molecular target: Gal4S(b1-4)GlcNAc
# Summary of the method: as §1
# [25] = molecular target: GalNAc(b1-3)GalNAc
# Summary of the method: as §1
# [26] = molecular target: GlcA(b1-3)GlcNAc
# Summary of the method: as §1
# [27] = molecular target: GlcNAc(a1-4)Gal(b1-4)GlcNAc(b1-3)Gal(b1-4)[Fuc(a1-3)]GlcNAc(b1-3)Gal(b1-4)[Fuc(a1-3)]GlcNAc
# Summary of the method: as §1
# [28] = molecular target: GlcNAc(b1-3)Gal(b1-4)GlcNAc(b1-3)Gal(b1-4)GlcNAc(b1-2)Man(a1-3)[GlcNAc(b1-3)Gal(b1-4)GlcNAc(b1-3)Gal(b1-4)GlcNAc(b1-2)Man(a1-6)]Man(b1-4)GlcNAc(b1-4)GlcNAc
# Summary of the method: as §1
# [29] = molecular target: GlcNAc(b1-3)Gal(b1-4)GlcNAc(b1-3)Gal(b1-4)GlcNAc(b1-3)Gal(b1-4)GlcNAc(b1-3)Gal(b1-4)GlcNAc(b1-2)[GlcNAc(b1-3)Gal(b1-4)GlcNAc(b1-3)Gal(b1-4)GlcNAc(b1-3)Gal(b1-4)GlcNAc(b1-3)Gal(b1-4)GlcNAc(b1-6)]Man(a1-6)[GlcNAc(b1-3)Gal(b1-4)GlcNAc(b1-3)Gal(b1-4)GlcNAc(b1-3)Gal(b1-4)GlcNAc(b1-3)Gal(b1-4)GlcNAc(b1-2)Man(a1-3)]Man(b1-4)GlcNAc(b1-4)[Fuc(a1-6)]GlcNAc
# Summary of the method: as §1
# [30] = molecular target: GlcNAc(b1-3)[GlcNAc(b1-6)]Gal(b1-4)GlcNAc
# Summary of the method: as §1
# [31] = molecular target: GlcNAc(b1-2)[GlcNAc(b1-4)]Man(a1-3)[GlcNAc(b1-2)Man(a1-6)]Man(b1-4)GlcNAc(b1-4)GlcNAc
# Summary of the method: as §1
# [32] = molecular target: GlcNAc(b1-3)Gal(b1-4)Glc
# Summary of the method: as §1
# [33] = molecular target: GlcNAc(b1-4)GlcNAc
# Summary of the method: as §1
# [34] = molecular target: GlcNAc(b1-4)[GlcNAc(b1-6)]GalNAc
# Summary of the method: as §1
# [35] = molecular target: Man(a1-2)Man(a1-2)Man(a1-3)Man
# Summary of the method: as §1
# [36] = molecular target: Man(a1-2)Man(a1-3)[Man(a1-2)Man(a1-6)]Man(a1-6)[Man(a1-2)Man(a1-2)Man(a1-3)]Man
# Summary of the method: as §1
# [37] = molecular target: Neu5Ac(a2-3)Gal
# Summary of the method: as §1
# [38] = molecular target: Neu5Ac(a2-3)Gal(b1-3)GlcNAc(b1-2)Man(a1-3)[Neu5Ac(a2-3)Gal(b1-3)GlcNAc(b1-2)Man(a1-6)]Man(b1-4)GlcNAc(b1-4)GlcNAc
# Summary of the method: as §1
# [39] = molecular target: Neu5Ac(a2-3)Gal(b1-3)[Fuc(a1-4)]GlcNAc(b1-3)Gal(b1-4)[Fuc(a1-3)]GlcNAc
# Summary of the method: as §1
# [40] = molecular target: Neu5Ac(a2-3)Gal(b1-4)Glc
# Summary of the method: as §1
# [41] = molecular target: Neu5Ac(a2-3)[Neu5Ac(a2-6)]GalNAc
# Summary of the method: as §1
# [42] = molecular target: Neu5Ac(b2-6)GalNAc
# Summary of the method: as §1
binder,measurement,setting,value
F17-L (Escherichia coli) (protein) GPDDYVPSQIAVNTSTLPGVVIGPADAHTYPRVIGELAGTSNQYVFNGGAIALMRGKFTPALPKIGSITYTFHQGNSRDSSDFDIYDIGVSGLGIIIGMAGYWPATPLVPINSSGIYIDPVGANTNPNTYNGATASFGARLFVAFVATGRLPNGYITIPTRQLGTILLEAKRTSLNNKGLTAPVMLNGGRIQVQSQTHHHHHH,glycan array binding signal (z-score),[1],-0.136
same,glycan array binding signal (z-score),[2],1.54
same,glycan array binding signal (z-score),[3],-0.136
same,glycan array binding signal (z-score),[4],0.196
same,glycan array binding signal (z-score),[5],0.104
same,glycan array binding signal (z-score),[6],-0.078
same,glycan array binding signal (z-score),[7],-0.072
same,glycan array binding signal (z-score),[8],-0.023
same,glycan array binding signal (z-score),[9],0.699
same,glycan array binding signal (z-score),[10],-0.118
same,glycan array binding signal (z-score),[11],1.8
same,glycan array binding signal (z-score),[12],22.9
same,glycan array binding signal (z-score),[13],2.92
same,glycan array binding signal (z-score),[14],-0.01
same,glycan array binding signal (z-score),[15],1.3
same,glycan array binding signal (z-score),[16],0.915
same,glycan array binding signal (z-score),[17],-0.096
same,glycan array binding signal (z-score),[18],-0.169
same,glycan array binding signal (z-score),[19],1.67
same,glycan array binding signal (z-score),[20],0.05
same,glycan array binding signal (z-score),[21],-0.12
same,glycan array binding signal (z-score),[22],-0.156
same,glycan array binding signal (z-score),[23],-0.146
same,glycan array binding signal (z-score),[24],-0.113
same,glycan array binding signal (z-score),[25],-0.19
same,glycan array binding signal (z-score),[26],1
same,glycan array binding signal (z-score),[27],-0.101
same,glycan array binding signal (z-score),[28],0.024
same,glycan array binding signal (z-score),[29],0.006
same,glycan array binding signal (z-score),[30],-0.228
FimA (Actinomyces oris) (protein) MHHHHHHSSGVDLGTENLYFQSNAETPNYGNIKTDATGSLVIHKHLTGGGKDIGTPTGTAQNADDKGPAVEGVVFTAYPITDINLKDPAGWDTISNLSRTGVPDSACANPAAPTLGAHQFGTPKVSPATTKEGLATITEMPVQAYLVCETTTPGDIVQKAKPFVVTIPHPNTAAGADGQWIYDVNVYPKNEAIDVDKTIQAQKLNGYGVGSLIKFPVESTAPTLDAKSFYKYFQLKDTLDERLSEVTATDVSLEGTPLQPTDYKVETKQQTVTVTFTAEGLKKIKAAPGKKVSAVFQGKVTKAGNGAITNRAQVISDTLYAEQPPTPETPPTDPENPPTSDEVISRWGDLSIKKVDTHQQGQTKAGLQGAQFQLYKAKNAYANTCSNEKEGAPIAINGQTTLTTDAQGAIDIKGLFISDSIDGADRDNQVNAMERCYVLVETKAPAGYVLPAGNGAATPVKVKAGEETTDNVTVENTKQSVPGLPLTG,glycan array binding signal (z-score),[31],-0.403
same,glycan array binding signal (z-score),[32],-0.311
same,glycan array binding signal (z-score),[33],-0.621
same,glycan array binding signal (z-score),[34],-0.564
same,glycan array binding signal (z-score),[35],4.88
same,glycan array binding signal (z-score),[36],-0.88
same,glycan array binding signal (z-score),[37],-0.143
same,glycan array binding signal (z-score),[38],-0.233
same,glycan array binding signal (z-score),[39],0.196
same,glycan array binding signal (z-score),[40],-0.06
same,glycan array binding signal (z-score),[41],0.518
same,glycan array binding signal (z-score),[42],-0.85
